Reference: PubChem BioAssay (NCI)
Compounds without any hit were thinned out: in the full panel of roughly 79,000, 15% have a hit. A number with no mark means an inactive call. The source made the active and inactive calls. Cut-off read from the data, not from the text of the source: active = growth inhibition above about 70%; inactive = the rest.

Tests used:
[1] = NCI Yeast Anticancer Drug Screen. Data for the rad50 strain (AID 155);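 note: 0% = growth of vehicle-only cultures of the same strain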; details: S. cerevisiae rad50 strain growth inhibition; at 50.0 µM; stronger effect = higher value
Summary of the method: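 Readout: growth inhibition relative to vehicle-treated cultures. Compound exposure was carried out in a genetically defined yeast strain deficient in DNA damage repair.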

[2] = NCI Yeast Anticancer Drug Screen. Data for the mec2-1 strain (AID 157); details: S. cerevisiae mec2-1 strain, at 50.0 µM, stronger effect = higher value
Summary of the method: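 Strain: mec2-1 (DNA repair/cell cycle alteration). Compound exposure, then growth measured; inhibition expressed relative to vehicle.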

[3] = NCI Yeast Anticancer Drug Screen. Data for the sgs1 mgt1 strain (AID 161);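 note: 0% = growth of cultures given vehicle only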; details: S. cerevisiae sgs1 mgt1 strain, at 50.0 µM, stronger effect = higher value
Summary of the method: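 Read-out: growth inhibition vs vehicle controls. Cells: mutant yeast strain deficient in DNA damage repair.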

[4] = NCI Yeast Anticancer Drug Screen. Data for the cln2 rad14 strain (AID 165);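 note: 0% = growth equal to vehicle treated cultures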; details: S. cerevisiae cln2 rad14 strain, at 50.0 µM, stronger effect = higher value
Summary of the method: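 Compounds are applied to the cln2 rad14 yeast strain, and growth is then compared with that of vehicle-treated cultures to give inhibition.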

[5] = NCI Yeast Anticancer Drug Screen. Data for the bub3 strain (AID 167); details: S. cerevisiae bub3 mutant strain, at 50.0 µM, stronger effect = higher value
Summary of the method: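 Readout: yeast growth inhibition, expressed relative to vehicle-only wells. The test organism is a mutant strain from a panel with lesions in DNA repair or checkpoint genes.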

[6] = NCI Yeast Anticancer Drug Screen. Data for the mlh1 rad18 strain (AID 175); details: S. cerevisiae mlh1 rad18 strain growth inhibition; at 50.0 µM; stronger effect = higher value
Summary of the method: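 Read-out is yeast growth inhibition, calculated against vehicle-only controls. The compound was applied to a strain engineered with DNA damage repair alterations.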

SMILES: O=C1C=C(Nc2ccc(Cl)cc2C(=O)c2ccccc2)c2ccccc2C1=O
- growth inhibition [1]: 3%
- growth inhibition [2]: -11.7%
- growth inhibition [3]: -6.9%
- growth inhibition [4]: 22.2%
- growth inhibition [5]: -6.55%
- growth inhibition [6]: -2.9%

SMILES: S=C(NNC(=S)Nc1ccccc1Cl)NNc1ccccc1
- growth inhibition [1]: 80.8% (active)
- growth inhibition [2]: 82.8% (active)
- growth inhibition [3]: 93.4% (active)
- growth inhibition [4]: 68.2%
- growth inhibition [5]: 82.8% (active)
- growth inhibition [6]: 88.9% (active)

SMILES: COC(=O)[C@H]1C=C[C@@H](C)n2c(=O)c3ccccc3c(=O)n21
- growth inhibition [1]: -9%
- growth inhibition [2]: 15.4%
- growth inhibition [3]: -1.4%
- growth inhibition [4]: -9.75%
- growth inhibition [5]: -19.1%
- growth inhibition [6]: -6.8%

SMILES: CCC(CC)C(=O)NC
- growth inhibition [1]: -4.25%
- growth inhibition [2]: -5.2%
- growth inhibition [3]: -3.5%
- growth inhibition [4]: 2.2%
- growth inhibition [5]: -0.85%
- growth inhibition [6]: -1.8%

SMILES: COc1cccc2c1OCC1Cc3ccccc3OC21 (stereo not drawn)
- growth inhibition [1]: 72.2% (active)
- growth inhibition [2]: 45%
- growth inhibition [3]: 85.7% (active)
- growth inhibition [4]: 72.2% (active)
- growth inhibition [5]: 51.8%
- growth inhibition [6]: 95.7% (active)

SMILES: CCCNC(=S)/N=C/c1c(O)cc(C)oc1=O
- growth inhibition [1]: -51.6%
- growth inhibition [2]: -65.6%
- growth inhibition [3]: -24.2%
- growth inhibition [4]: -0.3%
- growth inhibition [5]: -18.5%
- growth inhibition [6]: -42.2%

SMILES: CC1CC[C@@]23CCC4(C)[C@@](C=CC5[C@@]6(C)CCC(=O)C(C)(C)C6CC[C@]54C)(OC2=O)[C@@H]3[C@H]1C (stereo partly drawn)
- growth inhibition [1]: -14.8%
- growth inhibition [2]: -17.6%
- growth inhibition [3]: -14.7%
- growth inhibition [4]: -15.1%
- growth inhibition [5]: -14.5%
- growth inhibition [6]: -8.15%

SMILES: C=C1C(=O)OC2/C=C(\C)C(O)C/C=C(/C)C(OC(=O)/C(C)=C\C)C(O)C12 (stereo not drawn)
- growth inhibition [1]: 13.9%
- growth inhibition [2]: -17.8%
- growth inhibition [3]: 7.2%
- growth inhibition [4]: 5.6%
- growth inhibition [5]: -12.8%
- growth inhibition [6]: 11.8%

SMILES: COc1ccc(C(=O)COC(C)(C)C)cc1
- growth inhibition [1]: -8.55%
- growth inhibition [2]: -28.2%
- growth inhibition [3]: -20%
- growth inhibition [4]: -2.7%
- growth inhibition [5]: -16.9%
- growth inhibition [6]: -22.1%

SMILES: CC(O)CN1CCOCC1 (stereo not drawn)
- growth inhibition [1]: 9.55%
- growth inhibition [2]: 2.2%
- growth inhibition [3]: -0.1%
- growth inhibition [4]: 15.2%
- growth inhibition [5]: -9.85%
- growth inhibition [6]: 3.55%

SMILES: O=C(NCCCl)NCc1ccco1
- growth inhibition [1]: -6.6%
- growth inhibition [2]: 0.9%
- growth inhibition [3]: -3.55%
- growth inhibition [4]: -39.2%
- growth inhibition [5]: -4.85%
- growth inhibition [6]: -0.9%

SMILES: CCOC(=O)CCCCCC(C(=O)OCC)c1nc2ccccc2[nH]c1=O (stereo not drawn)
- growth inhibition [1]: -14.4%
- growth inhibition [2]: 0.4%
- growth inhibition [3]: 10.9%
- growth inhibition [4]: -5.1%
- growth inhibition [5]: 11.1%
- growth inhibition [6]: 8.55%

SMILES: CCOP(=O)(OCC)c1c(C(=O)OC)cc(=O)[nH]c1-c1ccc(C)cc1
- growth inhibition [1]: 44.9%
- growth inhibition [2]: 23.4%
- growth inhibition [3]: 40%
- growth inhibition [4]: 25.2%
- growth inhibition [5]: 53.7%
- growth inhibition [6]: 61.3%

SMILES: CC(C)(C)CC(C)(C)NCc1ccccc1
- growth inhibition [1]: 22.9%
- growth inhibition [2]: -5.55%
- growth inhibition [3]: 2.5%
- growth inhibition [4]: 0.2%
- growth inhibition [5]: 2.5%
- growth inhibition [6]: 18.3%

SMILES: CCCOC(=O)CC(CC(=O)OCCC)C(=O)OCCC
- growth inhibition [1]: -10.9%
- growth inhibition [2]: 0.55%
- growth inhibition [3]: -3.75%
- growth inhibition [4]: -13.4%
- growth inhibition [5]: 37.2%
- growth inhibition [6]: -2.5%

SMILES: CC1CC(=O)CC[C@@H]1OCc1ccccc1 (stereo partly drawn)
- growth inhibition [1]: 5.95%
- growth inhibition [2]: -17.4%
- growth inhibition [3]: -5.05%
- growth inhibition [4]: 19.9%
- growth inhibition [5]: -8.95%
- growth inhibition [6]: 16.7%

SMILES: COc1cc(C2c3cc4c(cc3OC3(OC)COC(=O)C23)OCO4)cc(OC)c1OC (stereo not drawn)
- growth inhibition [1]: 0.4%
- growth inhibition [2]: 13.4%
- growth inhibition [3]: 4.9%
- growth inhibition [4]: -13.9%
- growth inhibition [5]: -21.1%
- growth inhibition [6]: -21.4%

SMILES: COC(=O)CCSC(=S)NCc1ccccc1
- growth inhibition [1]: -14.4%
- growth inhibition [2]: -30.1%
- growth inhibition [3]: -20%
- growth inhibition [4]: -222%
- growth inhibition [5]: -3.45%
- growth inhibition [6]: -12.7%

SMILES: CCN(CC)Cc1cc(N)cc(N=Nc2ccc3c(c2)c2ccccc2n3CC)c1O
- growth inhibition [1]: 29.2%
- growth inhibition [2]: 0%
- growth inhibition [3]: 12.4%
- growth inhibition [4]: 27.7%
- growth inhibition [5]: -3.4%
- growth inhibition [6]: 17.9%

SMILES: CC(=O)NC1=N/C(=C\c2ccc(Cl)cc2)C(=O)N1/C=C1\C(=O)Oc2ccccc2C1=O
- growth inhibition [1]: 50%
- growth inhibition [2]: 13.9%
- growth inhibition [3]: 24.9%
- growth inhibition [4]: 26%
- growth inhibition [5]: 49.7%
- growth inhibition [6]: 41.9%

SMILES: O=C(O)CCC(CCC(=O)O)(C(=O)O)C(=O)O
- growth inhibition [1]: 5.8%
- growth inhibition [2]: -7.85%
- growth inhibition [3]: -6.1%
- growth inhibition [4]: -41%
- growth inhibition [5]: -0.85%
- growth inhibition [6]: 2.9%

SMILES: COc1ccc(C(c2c(O)c3ccccc3oc2=O)N2CCCC2)c(OC)c1 (stereo not drawn)
- growth inhibition [1]: 7.7%
- growth inhibition [2]: -5.7%
- growth inhibition [3]: -3.25%
- growth inhibition [4]: -25.1%
- growth inhibition [5]: -1.15%
- growth inhibition [6]: -3.3%

SMILES: COC(=O)C(c1ccccc1)S(=O)(=O)c1ccccc1 (stereo not drawn)
- growth inhibition [1]: -2.75%
- growth inhibition [2]: -13.3%
- growth inhibition [3]: 3.6%
- growth inhibition [4]: -2.75%
- growth inhibition [5]: -21.4%
- growth inhibition [6]: -5.5%

SMILES: CCN(CC)CC(c1ccccc1)C(C)(O)c1ccccc1 (stereo not drawn)
- growth inhibition [1]: -2%
- growth inhibition [2]: -10.1%
- growth inhibition [3]: -8%
- growth inhibition [4]: 10.9%
- growth inhibition [5]: 27.4%
- growth inhibition [6]: -22.4%

SMILES: Nc1cccc2ncccc12
- growth inhibition [1]: 0.6%
- growth inhibition [2]: -9.95%
- growth inhibition [3]: -13.5%
- growth inhibition [4]: -30%
- growth inhibition [5]: -1.95%
- growth inhibition [6]: -19.9%

SMILES: NNC(=O)c1ccc(Cl)cc1Nc1ccccc1
- growth inhibition [1]: 24.9%
- growth inhibition [2]: 47%
- growth inhibition [3]: 59%
- growth inhibition [4]: 16.7%
- growth inhibition [5]: -17.2%
- growth inhibition [6]: 89% (active)

SMILES: Clc1ccc(C2ON=C(c3ccccc3)N2C23CC4CC(CC(C4)C2)C3)cc1 (stereo not drawn)
- growth inhibition [1]: -23.2%
- growth inhibition [2]: -27%
- growth inhibition [3]: -24.1%
- growth inhibition [4]: -0.3%
- growth inhibition [5]: -11.9%
- growth inhibition [6]: -0.75%

SMILES: Nc1nc(-c2ccc(S(=O)(=O)O)cc2)cc(=O)[nH]1
- growth inhibition [1]: -9.6%
- growth inhibition [2]: -4.5%
- growth inhibition [3]: -10.7%
- growth inhibition [4]: 17.2%
- growth inhibition [5]: -27.4%
- growth inhibition [6]: 16.5%

SMILES: Cc1ccccc1CCOC(=O)c1cc([N+](=O)[O-])cc([N+](=O)[O-])c1
- growth inhibition [1]: -19%
- growth inhibition [2]: 2.2%
- growth inhibition [3]: -10.9%
- growth inhibition [4]: 4.1%
- growth inhibition [5]: 5.45%
- growth inhibition [6]: -16.4%

SMILES: CCCCCC/C(C)=N/O
- growth inhibition [1]: -1.8%
- growth inhibition [2]: 3.75%
- growth inhibition [3]: 0.8%
- growth inhibition [4]: 4.85%
- growth inhibition [5]: 10.7%
- growth inhibition [6]: -6.2%

SMILES: CN(C)c1c2c(oc(=O)c1Cl)-c1ccccc1OCC2
- growth inhibition [1]: -14.3%
- growth inhibition [2]: -12.8%
- growth inhibition [3]: -10.4%
- growth inhibition [4]: -4.85%
- growth inhibition [5]: -19.1%
- growth inhibition [6]: -17.6%

SMILES: Cc1nnnn1-c1ccc2ccccc2c1
- growth inhibition [1]: -24.8%
- growth inhibition [2]: -24%
- growth inhibition [3]: -6.8%
- growth inhibition [4]: -20.6%
- growth inhibition [5]: -0.05%
- growth inhibition [6]: 4.45%

SMILES: S=C1CC(c2ccc(Cl)cc2)Sc2ccccc2N1 (stereo not drawn)
- growth inhibition [1]: -24.9%
- growth inhibition [2]: -5.6%
- growth inhibition [3]: -9.4%
- growth inhibition [4]: -0.95%
- growth inhibition [5]: -6.85%
- growth inhibition [6]: -31.4%

SMILES: COCCCC(NC(=O)C(CC(C)C)NC(=O)OCc1ccc(OC)cc1)C(N)=O (stereo not drawn)
- growth inhibition [1]: -12.9%
- growth inhibition [2]: -21.4%
- growth inhibition [3]: -22.9%
- growth inhibition [4]: 4.2%
- growth inhibition [5]: -12.1%
- growth inhibition [6]: 4.2%

SMILES: N#C/C(=C\NC(N)=S)C(=O)c1ccc2ccccc2c1
- growth inhibition [1]: -14.3%
- growth inhibition [2]: -20.9%
- growth inhibition [3]: -25.9%
- growth inhibition [4]: 27.5%
- growth inhibition [5]: 0.8%
- growth inhibition [6]: -11.1%

SMILES: COC(=O)C(Cl)(Cl)c1nc(NC(C)=O)[nH]c(=O)c1Cl
- growth inhibition [1]: 0.45%
- growth inhibition [2]: 13.3%
- growth inhibition [3]: 3.65%
- growth inhibition [4]: -20%
- growth inhibition [5]: -16.4%
- growth inhibition [6]: 0.45%

SMILES: CC1CC(C)NC(=O)N1 (stereo not drawn)
- growth inhibition [1]: -13%
- growth inhibition [2]: 13.5%
- growth inhibition [3]: -13.9%
- growth inhibition [4]: 16.1%
- growth inhibition [5]: 15.8%
- growth inhibition [6]: 0.4%

SMILES: NC(=O)C1CCCCC1C(=O)O (stereo not drawn)
- growth inhibition [1]: 1.5%
- growth inhibition [2]: 5%
- growth inhibition [3]: 6.65%
- growth inhibition [4]: -10.7%
- growth inhibition [5]: 4.6%
- growth inhibition [6]: 14.8%
